An excerpt weighted towards active compounds, which were near 7% of everything screened.
PI5P4K alpha inh: blocks human PI5P4K alpha kinase activity; P48426; PI5P4Kalpha enzyme, ADP-Glo luminescence, 60 min; stronger effect = lower value; max response, %; 1.2% of 330,000 active; active = max response of -50% or lower; inconclusive = between -30% and -50%; inactive = -30% or higher; note: value at the top dose of about 77 µM; % is set by controls: 0 for no effect and ±100 for the full control effect
Target sequence (P48426 whole entry, looked up): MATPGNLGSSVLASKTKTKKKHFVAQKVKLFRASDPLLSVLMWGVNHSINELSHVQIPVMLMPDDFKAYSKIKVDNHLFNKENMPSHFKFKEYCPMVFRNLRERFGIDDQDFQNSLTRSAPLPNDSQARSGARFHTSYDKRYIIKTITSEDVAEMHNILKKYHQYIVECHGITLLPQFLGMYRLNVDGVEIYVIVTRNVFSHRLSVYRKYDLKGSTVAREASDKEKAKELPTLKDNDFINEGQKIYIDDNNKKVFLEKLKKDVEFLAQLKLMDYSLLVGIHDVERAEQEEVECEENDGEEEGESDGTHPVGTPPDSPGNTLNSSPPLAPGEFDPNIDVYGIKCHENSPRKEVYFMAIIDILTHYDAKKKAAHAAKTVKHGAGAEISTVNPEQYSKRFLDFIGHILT
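Single end-point luminescence (ADP-Glo) quantified ADP from PI5P4Kalpha turnover; ATP 5 microM final, 1 h at RT, 0.1% CHAPS and 0.28 mM EGTA in HEPES pH 7.4.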
BAZ2B inh: blocks human BAZ2B; AlphaScreen BAZ2B-H3K14Ac peptide displacement; Potency, µM (titrated, usually from 114 µM), for inactives: at the highest dose activity change, negative = inhibition, hits mostly inhibitors; 4.4% of 360,000 active; note: potency is the fitted concentration of half-maximal effect; % is set by controls: 0 for no effect and ±100 for the full control effect; nearly all actives have a fitted effect of over 60% in size
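BAZ2B 50 nM plus b-H3(5-23)K14Ac 50 nM, PBS pH 7.4/0.01% Tween-20, 30 min RT; compound added (max 110 uM), 30 min RT; streptavidin donor/Ni-chelate acceptor beads 10 ug/mL final, 20 min dark; AlphaScreen read.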
JMJD2A Tudor: inhibitors of human JMJD2A Tudor domain. O75164. AlphaScreen JMJD2A-Tudor / H3K4me3 peptide binding. Potency, µM (top dose mostly 114 µM), for the others: at the highest dose activity change, negative = inhibition, hits mostly inhibitors. 4.4% of 390,000 active. AID 504339; note: potency is the fitted concentration of half-maximal effect; % is set by controls: 0 for no effect and ±100 for the full control effect; nearly all actives have a fitted effect of over 50% in size
PLK1 PBD block: inhibitors of human PLK1 polo-box domain binding | P53350 | Plk1 PBD binding of FITC phosphopeptide, fluorescence polarization | Potency, µM, inactives show max response, negative = inhibition, most hits filed as inhibitors | 2.8% of 360,000 active; note: potency is the fitted concentration of half-maximal effect; series mostly up to about 57 µM; % is set by controls: 0 for no effect and ±100 for the full control effect; nearly all actives have a fitted effect of over 65% in size
HP1b binding inh: inhibitors of HP1-beta chromodomain binding to methylated histone tails | P83916 | AlphaScreen HP1-beta / biotin-H3K9me3 peptide binding | Potency, µM (doses to about 114 µM), for the others: top-dose activity change, negative = inhibition, actives largely listed as inhibitors | 0.56% of 390,000 active | AID 540317; note: potency is the fitted concentration of half-maximal effect; nearly all actives have a fitted effect of over 70% in size
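Compound inhibition of the preformed complex between 50 nM HP1-beta and 50 nM biotinylated H3K9me3 peptide was read by AlphaScreen. Buffer was PBS pH 7.4 with 0.01% Tween-20. Incubations ran 30 min at room temperature, with 10 ug/mL donor/acceptor beads.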
GCN5L2 inh: GCN5L2 (KAT2A) acetyltransferase inhibition; 0.21% of 390,000 active; GCN5L2 HAT assay, ThioGlo1 CoA-SH fluorescence; Potency, µM (top dose mostly 58.9 µM), for inactives: at the highest dose activity change, negative = inhibition, hits mostly inhibitors; Q92830; AID 504327; note: potency is the fitted concentration of half-maximal effect; % is set by controls: 0 for no effect and ±100 for the full control effect
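Preincubate 20nM GCN5L2 with compound 15 min, RT → add 50uM ThioGlo1 + 75uM H3(1-25) + 70uM acetyl-CoA → read fluorescence 0 and 20 min. Primary qHTS; fluorescent artifacts likely.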
* = called active by the depositor; u = inconclusive; x = no result shown; [ ] = remark or other dose. Unless noted, calls come from the whole dose curve; as a rule, active = well fitted curve in the direction sought with a large enough effect; inconclusive = small, poorly fitted or top-dose-only effect, or another doubt; inactive = no such curve, though single readings can be large; an effect the other way counts as inactive or inconclusive.

SMILES	PI5P4K alpha inh	BAZ2B inh	JMJD2A Tudor	PLK1 PBD block	HP1b binding inh	GCN5L2 inh
COc1cc(/C=C2\C(=N)N3N=C(S(C)(=O)=O)SC3=NC2=O)ccc1OS(=O)(=O)c1ccc(C)cc1	-80.3*	50.1µM*	56.2µM*	23.8µM*	-5.4%	-24.3%
COc1ccccc1CNC(=O)c1cn(C)c2ccc(S(=O)(=O)N3CCCCC3)cc2c1=O	x	-10.1%	x	x	x	-5.8%
COc1ccccc1OCC(=O)N1CCCC(Nc2ccc(C)c(C)c2)C1 (configuration not stated)	9.6	u	u	-14.3%	-28.4%	-5.7%
COc1ccc(S(=O)(=O)N2CCN(Cc3cccc(F)c3)CC2)cc1	-0.4	x	3.16µM*	-13.0%	u	x
Cc1ccc(NC2=Nc3ccccc3N3C2=Nc2c(c(C)nn2-c2ccccc2)C3c2ccc(O)c(O)c2)cc1 (configuration not stated)	-74.7*	-26.5%	-25.7%	-8.2%	44.3%	-8.4%
COc1ccccc1CN1CCN(S(=O)(=O)c2ccc(C)cc2)CC1	-4.9	x	20µM*	-0.5%	u	x
COc1ccc(S(=O)(=O)N(C)C)cc1NC(=O)COC(=O)c1nc2nccc(C)n2n1	-1.1	2.9%	-14.0%	-8.9%	44.6%	-8.8%
NC(CSC(c1ccccc1)(c1ccccc1)c1cccc2ccccc12)C(=O)O (configuration not stated)	u	x	56.2µM*	26.7µM*	u	x
Clc1ccc2c(c1)C(C1=NCCN1)c1ccccc1CS2 (configuration not stated)	-5.1	3.3%	-7.5%	-2.0%	31.7%	-2.7%
O=C1C(=Cc2cccs2)C(=O)c2ccccc21	9.2	-30.1%	-31.4%	8.44µM*	-5.3%	-1.2%
N#CC(Sc1ccccn1)c1ccc(Cl)cc1 (configuration not stated)	7.6	7.3%	-6.0%[11.4 µM]	7.52µM*	12.9%	-7.5%
Cc1ccc(OCCCCNC(C)c2ccccc2)c(C)c1 (configuration not stated)	7.1	u	20µM*	-10.2%	1.8%	-8.8%
CC(C)(C)NC(=O)NC(=O)COC(=O)COc1ccc(Cl)cc1Cl	-13.9	4.7%	-28.9%	11.9µM*	0.6%	u
CCOCCc1nn2c(=O)cc(COC(=O)C(CC)c3ccccc3)nc2s1 (configuration not stated)	x	-4.4%	-5.0%	x	40.9%	-19.9%
CN1CCN(CC(=O)Nc2nnc(-c3cccs3)s2)CC1	1.6	-4.0%	11.2µM*	1.0%	4.2%	1.9%
O=C(O)CCC(=O)Nc1ccc(SSc2ccc(NC(=O)CCC(=O)O)cc2)cc1	-6.9	-1.3%	u	0.947µM*	29.9%	-12.6%
COc1ccc(NC2=CC(c3ccc(F)cc3)N(c3ccc(OC)cc3)C2=O)cc1 (configuration not stated)	-0.4	u	-35.2%	-2.6%	2.7%	-4.0%
COc1ccc(N2CCN(C(=O)c3ccc(C)cc3)CC2)c([N+](=O)[O-])c1	1.2	u	u	0.0%	-31.6%	-3.2%
CCc1ccc(C(=O)c2cn(CC(=O)Nc3ccc4c(c3)OCCO4)c3ccc(CC)cc3c2=O)cc1	x	79.4µM*	2.0%	x	42.8%	0.2%
Cc1ccc2c(c1)CCCN2C(=O)Nc1ccc2c(c1)OCO2	-2.3	u	56.2µM*	26.7µM*	-37.2%	-1.6%
O=C(COc1ccc(F)cc1)Nc1ccc2nc(SCC(=O)N3CCc4ccccc43)sc2c1	x	0.1%	-1.0%	x	36.2%	-8.4%
COc1ccc(/C=C/C(=O)N(C)C2(C)CCS(=O)(=O)C2)cc1 (configuration not stated)	-1.0	10.0%	-13.8%	3.6%	31.6%	-5.9%
CCCC(=O)Nc1ccc(NC(=O)c2cc3ccccc3o2)c(OC)c1	-4.8	-21.4%	-24.7%	-16.4%	11.8%	1.1%
CC1(C)CCCN(C(=O)c2coc(=O)c(Br)c2)C1	-81.5*	20µM*	17.8µM*	10.6µM*	-94.8%	-24.9%
Cc1ccc(S(=O)(=O)c2c(C)nn(-c3ccccc3)c2OC(=O)c2ccccc2F)cc1	x	-15.5%	u	x	20.4%	-11.1%
O=C(COc1cccc(F)c1)Nc1nc(-c2ccccn2)cs1	u	x	x	10.6µM*	x	x
COc1ccc(C(=O)NCc2nnc(SCC(=O)N3CCC(C)CC3)o2)cc1	1.5	-5.5%	-0.7%	-3.2%	41.1%	-0.1%
